# Screening results (PubChem)
# DNA FID counter = compounds displacing fluorescent DNA intercalator, primary screen, artefact control for HCV NS3 helicase inhibitor project, biochemical, FID fluorescence; DNA fluorescent intercalator displacement; 290,000 tested, 0.17% active; AID 1845, 2009; inhibition, % at 7.9 µM; in the data active = inhibition above about 37%;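 note: 0% = vehicle and 100% = reference compound; higher means more ethidium bromide displaced from hairpin DNA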
# beta cell repl = inducers of MIN6 beta-cell proliferation, primary screen, ATP luminescence, uHTS; MIN6 cells proliferation, ATPlite luminescence, 48 h; cells starved in 0.2% serum; 100% = growth in 10% serum; proliferation, % at 10 µM; 330,000 tested, 0.29% active; AID 2380, 2010;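 active = compounds whose signal lies at least 3.5 SD above the mean of all wells on their plate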;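 note: 0% = DMSO-treated cells in low-serum medium and 100% = 10% serum control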
# RAD52 inh = RAD52 DNA annealing inhibitors, primary screen, biochemical, FRET, single point, set 2; DNA repair protein RAD52 homolog (Homo sapiens), P43351; recombinant RAD52 DNA annealing, FRET fluorescence; inhibition, % at 18.7 µM; 360,000 tested, 0.46% active; AID 651710, 2012;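 active = every replicate showing at least 50% inhibition; inconclusive = mean inhibition at least 50% but not in every replicate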
# PREPL inhibitor = PREPL enzyme inhibitors, primary screen, biochemical, fluorescence polarization; recombinant PREPL, fluorescence polarization activity-based probe; inhibition, % at 5.96 µM; 320,000 tested, 0.68% active; AID 2751, 2010; in the data active = inhibition above about 43%;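 note: 0% = enzyme with DMSO and 100% = wells lacking enzyme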
# UBC13 polyUb = UBC13 polyubiquitin chain formation inhibitors, primary screen, biochemical, TR-FRET, uHTS; inhibition, % at 20 µM; Ubiquitin-conjugating enzyme E2 N (Homo sapiens), P61088; 330,000 tested, 0.47% active; AID 485273, 2010; in the data active = inhibition above about 45%, passing the limit was not always enough; inconclusive = no clear call, values can overlap the other calls
# Target sequence (P61088 whole entry, looked up): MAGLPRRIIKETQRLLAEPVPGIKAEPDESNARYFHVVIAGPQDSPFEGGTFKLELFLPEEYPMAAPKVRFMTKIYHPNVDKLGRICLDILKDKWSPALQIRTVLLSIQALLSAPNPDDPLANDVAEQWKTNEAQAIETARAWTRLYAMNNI
# RAD54 branch = inhibitors of human RAD54 branch migration, primary screen, biochemical, fluorescence, single point; DNA repair and recombination protein RAD54-like (Homo sapiens), Q92698; RAD54 Holliday junction branch migration, FAM/BHQ fluorescence; inhibition, % at 10.4 µM; 360,000 tested, 0.14% active; AID 602329, 2012;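 active = mean normalized replicate activity at least 40 and at least half of replicates scoring 40 or more; inconclusive = only one of the two criteria met; inactive = mean below 40 and under half of replicates reaching 40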;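 note: 0% = median of neutral control wells and 100% = median of positive control wells; inhibitors cause a drop in the FAM fluorescence signal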
# Casp3 counter = CASP3 inhibitor validation, counterassay for project on UBE2N polyubiquitination blockers, biochemical, one dose; shares compounds with UBC13 polyUb; 1,400 tested, 4% active; Recombinant caspase-3, Caspase-Glo 3/7 luminescence, 60 min; AID 488856, 2010; inhibition, % at 20 µM;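 active = mean inhibition across replicates above about 26%, limit read from the data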;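 note: plate controls were DMSO with caspase-3 for no effect and DMSO wells lacking enzyme for full effect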
# Target sequence (P42574 whole entry, looked up): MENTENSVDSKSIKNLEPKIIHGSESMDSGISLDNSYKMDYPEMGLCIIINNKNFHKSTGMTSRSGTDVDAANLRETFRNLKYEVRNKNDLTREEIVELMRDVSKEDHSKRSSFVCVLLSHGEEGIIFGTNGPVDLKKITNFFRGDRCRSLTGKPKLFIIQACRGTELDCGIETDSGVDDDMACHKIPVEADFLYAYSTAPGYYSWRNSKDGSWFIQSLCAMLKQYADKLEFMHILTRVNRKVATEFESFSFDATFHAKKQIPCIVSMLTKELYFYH
# UBC13 confirm = UBC13 polyubiquitination inhibitors, single-point retest, confirmation, biochemical, TR-FRET, single concentration; 1,400 tested, 68% active; inhibition, % at 10 µM; AID 488859, 2010; shares compounds with UBC13 polyUb; in the data active = inhibition above about 45%; inconclusive = no clear call, values can overlap the other calls
# Active calls of the source: *; u = inconclusive; x = not tested or not shown. The list is not random: actives were taken first. Their share in the collection is about 1.3%.
SMILES,DNA FID counter,beta cell repl,RAD52 inh,PREPL inhibitor,UBC13 polyUb,RAD54 branch,Casp3 counter,UBC13 confirm
O=S1(=O)CC(O)C(N=Nc2c(O)n(Cc3ccccc3)c3ccccc23)C1 (stereo not given),-23,1,-6,-39,56*,x,3,44
CN(C)C/C=C/C(=O)Nc1cccc(-c2c[nH]c3ncnc(Oc4ccc(NC(=O)CC(=O)Nc5ccc(F)cc5)cc4F)c23)c1,x,-3,x,-14,112*,6,3,117*
COc1ccc(C)c(-n2c(=O)n(Cc3ccccc3)c(=O)c3[nH]cnc32)c1,-6,1,-13,5,1,3,x,x
O=C(c1ccco1)N1CCCC(c2nc3c(nnn3Cc3ccccc3)c(=O)[nH]2)C1 (stereo not given),-30,-2,5,-9,3,-17,x,x
Clc1ccc2c(N3CCOCC3)ccnc2c1,-5,4,7,-10,5,1,x,x
CO[C@@H]1CN(C)C(=O)c2ccc(NC(=O)Nc3ccccc3Cl)cc2OC[C@@H](C)N(Cc2ccccc2C(=O)O)C[C@H]1C,x,x,8,x,x,-11,x,x
CCC(=O)N(C)C[C@H]1Oc2cc(-c3ccc(F)cc3)ccc2S(=O)(=O)N([C@@H](C)CO)C[C@@H]1C,x,x,17,x,x,-1,x,x
CCOc1ccc(C(=O)C(C)OC(=O)c2nc(Cl)ccc2Cl)cc1 (stereo not given),x,-2,-6,5,47*,x,-1,72*
COc1ccc(-c2c(-c3ccc(C#N)cc3)oc(=O)c3cc(OC)c(OC)cc23)cc1,x,-3,-5,-8,45*,-5,0,24
C#CCOCCOCCOCCNc1nc(N2CCN(C(=O)[C@H](CCCCN)n3cc([C@@H](N)C(C)CC)nn3)CC2)nc(N2CCN(C(=O)[C@H](CCCCN)n3cc([C@@H](N)CC(C)C)nn3)CC2)n1 (stereo not given in full),62*,-4,37,20,105*,35,3,112*
CC(C)NC(=O)Nc1cccc2c1O[C@@H](CN(C)CC1CCCCC1)[C@H](C)CN([C@@H](C)CO)C2=O,x,x,-4,x,x,x,x,x
Cc1cccc2c1c(N=NC(N)=S)c(O)n2C1OC(CO)C(O)C(O)C1O (stereo not given),-4,-3,2,2,67*,0,5,97*
CC(C)C(=O)Nc1ccc2c(c1)C(=O)N(C)[C@@H]1CC[C@H](CC(=O)NCc3ccccc3)O[C@H]1CO2,x,x,3,x,x,0,x,x
CN(C)C(=O)C[C@@H]1CC[C@@H]2[C@H](COC[C@H](O)CN2C(=O)C2CCCC2)O1,x,x,x,x,x,0,x,x
O=C(CCCCCN1C(=O)c2ccccc2C1=O)Nc1ccc(S(=O)(=O)N2CCCCC2)cc1,-18,0,x,8,100*,2,6,112*
O=C(Nc1cccnc1)c1sc(Nc2ccccc2)nc1-c1ccccc1,-12,0,-13,13,48*,x,-2,11
CCCCN(CC)CCCNC(=O)c1cc2c(=O)n(CC)c3ccccc3c2s1,9,-6,2,-33,50*,39,4,62*
NC(=S)N=Nc1c(O)n(CCCl)c2ccc(Br)cc12,2,-6,5,3,58*,2,-1,30
O=C1c2cccc3cccc(c23)C(=O)N1CCN1CCN(CC(O)COc2ccc3ccccc3c2)CC1 (stereo not given),0,-6,-8,3,105*,43,-2,112*
CCCC(=O)Nc1ccc2c(c1)C(=O)N(C)C[C@@H](OC)[C@H](C)CN(C(=O)C1CCCC1)[C@@H](C)CO2,x,x,9,x,x,-4,x,x
CCN1CCN(C(=O)c2cc3c(s2)-c2c(C)cccc2OC3)CC1,5,-1,x,10,80*,3,54*,76*
Cc1ccc(-c2csc(N3CCN(c4ccc5nc(-c6ccncc6)n(CCN6CCCCC6)c5c4)CC3)n2)cc1,2,-6,15,34,5,-2,x,x
C[C@H]1CN([C@@H](C)CO)C(=O)c2cc(NC(=O)CCN3CCOCC3)ccc2O[C@H]1CN(C)C,x,x,-2,x,x,-6,x,x
